Laboratory results as given in PubChem BioAssay (Tox21).
Results filed as inconclusive are left out. The source made the active and inactive calls. Unless noted, the call rests on the fitted dose curve.

Tests used:
[1] = Nuclear factor erythroid 2-related factor 2/antioxidant responsive element (Nrf2/ARE) small molecule agonists: qHTS cell viability counter screen in human keratinocytes (AID 1919968; active means well fitted curve in the direction sought with a large enough effect in the repeat runs; an effect the other way counts as inactive or inconclusive; further: nearly all actives have a fitted effect of over 55% in size)
Method in brief: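 Viability counter-screen: KeratinoSens reporter cells, DMSO-delivered compounds, 23 h at 37 C, CellTiter-Fluor fluorescence.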

[2] = Nuclear factor erythroid 2-related factor 2/antioxidant responsive element (Nrf2/ARE) small molecule agonists: luciferase reporter gene qHTS assay in human keratinocytes (AID 1919969); further: nearly all actives have a fitted effect of over 35% in size; further: potency means the concentration at half of the fitted maximal effect
[3] = molecular target: Gonadotropin-releasing hormone receptor (Homo sapiens) (UniProt P30968); assay: Human gonadotropin-releasing hormone receptor (GnRHR) small molecule agonists, calcium flux assay in GnRHR-HEK293 cells (AID 1920063); further: nearly all actives have a fitted effect of over 35% in size
Gonadotropin-releasing hormone receptor (Homo sapiens), sequence (P30968 whole entry, looked up): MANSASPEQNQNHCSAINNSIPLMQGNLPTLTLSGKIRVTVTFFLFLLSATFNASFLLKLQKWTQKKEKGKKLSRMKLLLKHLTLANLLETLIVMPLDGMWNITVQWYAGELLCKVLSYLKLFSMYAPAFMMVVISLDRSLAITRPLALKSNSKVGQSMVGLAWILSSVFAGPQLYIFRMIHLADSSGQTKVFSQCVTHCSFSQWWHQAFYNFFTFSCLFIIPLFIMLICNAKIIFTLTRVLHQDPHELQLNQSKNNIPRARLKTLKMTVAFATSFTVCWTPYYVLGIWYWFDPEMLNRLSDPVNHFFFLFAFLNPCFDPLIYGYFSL
Method in brief: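 Tox21-format agonist screen using human GnRHR-expressing HEK293 cells and a fluorescent calcium dye; kinetic 3-min fluorescence reading after compound addition, 15-point concentration series run in triplicate.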

[4] = molecular target: KiSS-1 receptor (Homo sapiens) (UniProt Q969F8); assay: Human kisspeptin (KISS1R) small molecule agonists, calcium flux assay in KISS1R-HEK293 cells (AID 1920064; active means well fitted curve in the direction sought with a large enough effect in the repeat runs; an effect the other way counts as inactive or inconclusive)
KiSS-1 receptor (Homo sapiens), sequence (Q969F8 whole entry, looked up): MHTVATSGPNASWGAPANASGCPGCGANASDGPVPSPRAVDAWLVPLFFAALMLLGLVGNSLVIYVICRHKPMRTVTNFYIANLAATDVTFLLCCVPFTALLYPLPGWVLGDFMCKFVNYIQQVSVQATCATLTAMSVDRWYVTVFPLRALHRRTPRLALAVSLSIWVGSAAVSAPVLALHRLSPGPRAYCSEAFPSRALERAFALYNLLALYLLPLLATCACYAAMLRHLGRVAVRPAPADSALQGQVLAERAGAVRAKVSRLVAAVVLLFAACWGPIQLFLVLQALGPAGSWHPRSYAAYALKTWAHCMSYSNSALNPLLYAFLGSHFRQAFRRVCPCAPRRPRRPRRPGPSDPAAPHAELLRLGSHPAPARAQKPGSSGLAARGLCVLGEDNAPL
Method in brief: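 Intracellular calcium mobilization in KISS1R-HEK293 cells was recorded by fluorescence (Ex/Em 480/540) for 3 min following compound addition to cells pre-loaded 1 h with calcium dye.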

[5] = G protein-coupled receptor (GPCR) small molecule agonists, calcium flux assay: HEK293 wild type cell line counter screen (AID 1920065)
Method in brief: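 In this agonist-mode screen, ATP is the positive control and DMSO the vehicle. Cells grow 18 h before a 1 h dye incubation at 37 C; signal is taken at Ex/Em 480/540 over 3 min.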

[6] = p53 small molecule agonists, cell-based qHTS assay with human liver microsomes (AID 1963577);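 further: p53 response element beta-lactamase reporter cells with liver microsomes plus NADPH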
Method in brief: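 In this qHTS, p53 response-element beta-lactamase cells receive test compound together with a microsome/NADPH activating system (0.5 mg/mL final each) and are incubated 16 h at 37 C before LiveBLAzer fluorescence detection.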

[7] = p53 small molecule agonists, cell-based qHTS assay with rat liver microsomes (AID 1963578)
Method in brief: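 Agonist mode in p53RE-bla reporter cells, with compounds co-incubated 16 h at 37 C alongside 0.5 mg/mL rat liver microsomes and 0.5 mg/mL NADPH (final), followed by a 2 h LiveBLAzer detection step.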

[8] = p53 small molecule agonists, cell-based qHTS assay with human liver microsomes: qHTS cell viability counter screen (AID 1963579); further: nearly all actives have a fitted effect of over 45% in size
Method in brief: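 Metabolically activated exposure: compounds, human liver microsomes and NADPH (0.5 mg/mL final apiece) were added to p53RE-bla cells seeded 5 h earlier, left 16 h at 37 C, and then assessed for viability by CellTiter-Glo luminescence.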

[9] = p53 small molecule agonists, cell-based qHTS assay with rat liver microsomes: qHTS cell viability counter screen (AID 1963580); further: nearly all actives have a fitted effect of over 45% in size
Method in brief: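 HCT-116 p53RE-bla, 4,000 cells/well, 5 h pre-incubation; cpd + rat liver microsomes 0.5 mg/mL + NADPH 0.5 mg/mL (final); 16 h, 37 C; CellTiter-Glo, 30 min RT; luminescence.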

[10] = p53 small molecule agonists, cell-based qHTS assay: qHTS cell viability counter screen (AID 1963581); further: nearly all actives have a fitted effect of over 45% in size
Method in brief: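 Compounds are pinned onto HCT-116 p53RE-bla cells and left 16 h at 37 C. Following the reporter FRET read, ATP is quantified by CellTiter-Glo luminescence after 30 min at room temperature.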

[11] = p53 small molecule agonists, cell-based qHTS assay (AID 1963582; active means well fitted activation curve with a large enough effect in the signal ratio in the repeat runs, not every such curve was filed as active; the % refers to the signal ratio)
Method in brief: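 Agonist activity was scored from beta-lactamase FRET fluorescence in p53RE-bla cells treated 16 h at 37 C with compounds in DMSO, substrate incubation being 2 h at room temperature.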

[12] = molecular target: 5-hydroxytryptamine receptor 2A (Homo sapiens) (UniProt P28223); assay: 5-hydroxytryptamine receptor 2A (HTR2A) small molecule agonists, cell-based qHTS assay (AID 1963587); further: nearly all actives have a fitted effect of over 30% in size
5-hydroxytryptamine receptor 2A (Homo sapiens), sequence (P28223 whole entry, looked up): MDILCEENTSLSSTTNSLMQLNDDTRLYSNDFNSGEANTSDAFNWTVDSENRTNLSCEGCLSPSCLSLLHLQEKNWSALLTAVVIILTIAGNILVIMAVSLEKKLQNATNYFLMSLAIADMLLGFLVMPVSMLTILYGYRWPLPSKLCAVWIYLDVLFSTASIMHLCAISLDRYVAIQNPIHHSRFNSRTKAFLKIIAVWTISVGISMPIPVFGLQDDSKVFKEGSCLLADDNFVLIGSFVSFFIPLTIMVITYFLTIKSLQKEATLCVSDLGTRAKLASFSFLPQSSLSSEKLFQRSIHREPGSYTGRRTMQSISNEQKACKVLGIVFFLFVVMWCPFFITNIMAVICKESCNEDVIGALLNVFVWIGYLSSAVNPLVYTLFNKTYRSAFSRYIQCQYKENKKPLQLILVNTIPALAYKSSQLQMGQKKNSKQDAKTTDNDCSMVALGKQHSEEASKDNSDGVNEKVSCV
Method in brief: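 Kinetic calcium-flux fluorescence (2 min, 1 sec intervals) after compound addition in agonist mode. HTR2A-CHO cells were cultured 18 h, then dye-loaded 1 h at 37 C.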

[13] = molecular target: Muscarinic acetylcholine receptor M1 (Homo sapiens) (UniProt P11229); assay: Cholinergic receptor muscarinic 1 (CHRM1) small molecule antagonists, cell-based qHTS assay (AID 1963588); further: nearly all actives have a fitted effect of over 40% in size; further: potency means the concentration at half of the fitted maximal effect
Muscarinic acetylcholine receptor M1 (Homo sapiens), sequence (P11229 whole entry, looked up): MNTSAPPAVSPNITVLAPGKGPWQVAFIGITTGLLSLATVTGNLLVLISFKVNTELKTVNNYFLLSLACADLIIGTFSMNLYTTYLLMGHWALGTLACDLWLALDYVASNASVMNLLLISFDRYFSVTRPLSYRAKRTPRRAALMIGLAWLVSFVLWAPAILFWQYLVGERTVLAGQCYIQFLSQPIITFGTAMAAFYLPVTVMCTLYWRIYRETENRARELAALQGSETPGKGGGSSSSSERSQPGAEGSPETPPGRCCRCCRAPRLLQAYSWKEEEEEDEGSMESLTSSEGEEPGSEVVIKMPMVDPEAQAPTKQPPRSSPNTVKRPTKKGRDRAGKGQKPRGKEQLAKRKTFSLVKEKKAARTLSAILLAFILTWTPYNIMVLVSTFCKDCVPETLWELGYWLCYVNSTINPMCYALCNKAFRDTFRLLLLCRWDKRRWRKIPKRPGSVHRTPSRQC
Method in brief: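 CHRM1-CHO calcium-flux assay, antagonist mode. Cells were seeded 18 h, dye-loaded 1 h at 37 C and given compound for 5 min at RT, then acetylcholine was added at 50nM. FDSS fluorescence was read 3 min; 15 concentrations, three runs.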

[14] = molecular target: Muscarinic acetylcholine receptor M1 (Homo sapiens) (UniProt P11229); assay: Cholinergic receptor muscarinic 1 (CHRM1) small molecule agonists, cell-based qHTS assay (AID 1963589); further: nearly all actives have a fitted effect of over 35% in size
Method in brief: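 Stable CHRM1-CHO cells (human receptor) were incubated 18 h, dye-loaded for 1 h at 37 C and exposed to test compounds for agonist activity, with calcium-dependent fluorescence followed kinetically.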

[15] = cAMP Responsive Elements (CRE) small molecule agonists, cell-based qHTS assay (AID 1963590)
Method in brief: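 FRET-based beta-lactamase readout (LiveBLAzer B/G, 2 h RT) quantified CRE activation in HEK 293T CRE-bla cells after 3 h treatment with DMSO-dissolved compounds.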

[16] = cAMP Responsive Elements (CRE) small molecule antagonists, cell-based qHTS assay (AID 1963591; active means well fitted inhibition curve with a large enough effect in the signal ratio in the repeat runs, not every such curve was filed as active; the % refers to the signal ratio)
Method in brief: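 qHTS in CRE-bla HEK 293T cells: compound in DMSO, then 0.25 uM NKH477 (final), 3 h at 37 °C/5% CO2; beta-lactamase FRET read-out after 2 h substrate incubation.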

[17] = molecular target: Beta-2 adrenergic receptor (Homo sapiens) (UniProt P07550); assay: Adrenergic beta2 receptor (ADRB2) small molecule antagonists, cell-based qHTS assay (AID 1963592); further: series mostly up to about 92 µM; nearly all actives have a fitted effect of over 50% in size
Beta-2 adrenergic receptor (Homo sapiens), sequence (P07550 whole entry, looked up): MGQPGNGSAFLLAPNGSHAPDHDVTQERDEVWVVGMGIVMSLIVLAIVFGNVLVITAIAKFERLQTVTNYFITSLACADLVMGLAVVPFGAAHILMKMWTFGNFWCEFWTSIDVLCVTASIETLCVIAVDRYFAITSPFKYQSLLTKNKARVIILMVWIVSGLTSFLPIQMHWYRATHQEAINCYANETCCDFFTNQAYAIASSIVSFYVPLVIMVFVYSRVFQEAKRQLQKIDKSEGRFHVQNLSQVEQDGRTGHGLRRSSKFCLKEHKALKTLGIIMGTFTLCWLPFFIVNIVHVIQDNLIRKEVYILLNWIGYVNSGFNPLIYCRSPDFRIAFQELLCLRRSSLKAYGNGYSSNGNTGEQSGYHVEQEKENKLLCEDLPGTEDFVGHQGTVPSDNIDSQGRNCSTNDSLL
Method in brief: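 Cells (CHO, stable ADRB2 overexpression) incubated 18-20hr at 37C; compounds added from DMSO; agonist mix (1nM isoproterenol, 100uM IBMX, 25uM Ro-20-1724) added; 0.5hr RT; d2-cAMP and anti-cAMP-cryptate added; 1hr RT; 665/615 nm read.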

[18] = molecular target: D(2) dopamine receptor (Homo sapiens) (UniProt P14416); assay: Dopamine D2 receptor (DRD2) small molecule agonists, cell-based qHTS assay (AID 1963594); further: nearly all actives have a fitted effect of over 35% in size
D(2) dopamine receptor (Homo sapiens), sequence (P14416 whole entry, looked up): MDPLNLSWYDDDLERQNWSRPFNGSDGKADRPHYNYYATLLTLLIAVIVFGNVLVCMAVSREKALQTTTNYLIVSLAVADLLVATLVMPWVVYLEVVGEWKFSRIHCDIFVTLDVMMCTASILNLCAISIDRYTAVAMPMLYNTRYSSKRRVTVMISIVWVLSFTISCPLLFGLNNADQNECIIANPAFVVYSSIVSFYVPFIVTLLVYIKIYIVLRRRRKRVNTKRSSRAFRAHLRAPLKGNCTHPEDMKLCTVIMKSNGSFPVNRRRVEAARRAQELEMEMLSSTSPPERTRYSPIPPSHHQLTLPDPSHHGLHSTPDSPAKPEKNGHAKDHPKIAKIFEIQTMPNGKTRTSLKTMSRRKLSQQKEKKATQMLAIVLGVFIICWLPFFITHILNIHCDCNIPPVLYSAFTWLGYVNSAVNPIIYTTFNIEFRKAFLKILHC
Method in brief: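 cAMP accumulation in DRD2-HEK293 cells measured by HTRF after 1 h detection; compounds added 10 min before NKH477 (200nM […]) forskolin-analogue stimulation, 30 min at room temperature, with Ro20-1724 present at 0.1 mM final.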

[19] = molecular target: D(2) dopamine receptor (Homo sapiens) (UniProt P14416); assay: Dopamine D2 receptor (DRD2) small molecule antagonists, cell-based qHTS assay (AID 1963595; active means well fitted inhibition curve with a large enough effect in the signal ratio in the repeat runs, with a control signal flat; the % refers to the signal ratio)
Method in brief: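 Antagonism was scored as restored cAMP in HEK293-DRD2 cells. These cells were stimulated with 200 nM NKH477 and 12 nM quinpirole for 30 min at room temperature, in the presence of 0.1 mM Ro20-1724.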

[20] = molecular target: 5-hydroxytryptamine receptor 2A (Homo sapiens) (UniProt P28223); assay: 5-hydroxytryptamine receptor 2A (HTR2A) small molecule antagonists, cell-based qHTS assay (AID 1963586); further: nearly all actives have a fitted effect of over 45% in size
Method in brief: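 Antagonist-mode intracellular calcium assay: DOI (4 nM) added after 5 min compound pre-incubation at room temperature to dye-loaded HTR2A-CHO cells. Fluorescence followed for 3 min, sampled every second.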

Measured: Potency

CN1CCC(N(Cc2ccccc2)c2ccccc2)CC1
active: [13] 0.365 µM
not listed: [20]
inactive: all other assays above

C/C=C/c1ccc2c(c1)OCO2
not listed: [12] | [13] | [14] | [20]
inactive: all other assays above

CCc1cccc(C)c1N(C(=O)CCl)C(C)COC (stereo not given)
active: [2] 57.6 µM
not listed: [11]
inactive: all other assays above

CS(=O)(=O)NC(=O)c1cc(Oc2ccc(C(F)(F)F)cc2Cl)ccc1[N+](=O)[O-]
not listed: [12] | [20]
inactive: all other assays above

CC(C)c1ccc(O)cc1
not listed: [12] | [13]
inactive: all other assays above

C1CN2CCC1CC2
not listed: [11]
inactive: all other assays above

O=C(O)CC(O)(CC(=O)O)C(=O)O
not listed: [12] | [13] | [14] | [20]
inactive: all other assays above
